Experimental findings from paper PMC4336329 (PLoS ONE, 2015) are described below.

The campaign covered roughly 310,000 compounds. About 14,000 (4.5%) showed an effect of 50% or more. The effect is printed as a negative number. Shown is part of a subset that was picked to be rich in strong results.
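Note: peak tail current of the secondary pulse compared with the same well before compound.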

For the assay, the target named is human ether-à-go-go-related gene (hERG) potassium channel (human, UniProt Q12809). Nature of the assay: primary screen, population patch clamp on CHO cells stably expressing hERG; higher = less effect of the substance.
Chain of human ether-à-go-go-related gene (hERG) potassium channel (Q12809 whole entry, looked up): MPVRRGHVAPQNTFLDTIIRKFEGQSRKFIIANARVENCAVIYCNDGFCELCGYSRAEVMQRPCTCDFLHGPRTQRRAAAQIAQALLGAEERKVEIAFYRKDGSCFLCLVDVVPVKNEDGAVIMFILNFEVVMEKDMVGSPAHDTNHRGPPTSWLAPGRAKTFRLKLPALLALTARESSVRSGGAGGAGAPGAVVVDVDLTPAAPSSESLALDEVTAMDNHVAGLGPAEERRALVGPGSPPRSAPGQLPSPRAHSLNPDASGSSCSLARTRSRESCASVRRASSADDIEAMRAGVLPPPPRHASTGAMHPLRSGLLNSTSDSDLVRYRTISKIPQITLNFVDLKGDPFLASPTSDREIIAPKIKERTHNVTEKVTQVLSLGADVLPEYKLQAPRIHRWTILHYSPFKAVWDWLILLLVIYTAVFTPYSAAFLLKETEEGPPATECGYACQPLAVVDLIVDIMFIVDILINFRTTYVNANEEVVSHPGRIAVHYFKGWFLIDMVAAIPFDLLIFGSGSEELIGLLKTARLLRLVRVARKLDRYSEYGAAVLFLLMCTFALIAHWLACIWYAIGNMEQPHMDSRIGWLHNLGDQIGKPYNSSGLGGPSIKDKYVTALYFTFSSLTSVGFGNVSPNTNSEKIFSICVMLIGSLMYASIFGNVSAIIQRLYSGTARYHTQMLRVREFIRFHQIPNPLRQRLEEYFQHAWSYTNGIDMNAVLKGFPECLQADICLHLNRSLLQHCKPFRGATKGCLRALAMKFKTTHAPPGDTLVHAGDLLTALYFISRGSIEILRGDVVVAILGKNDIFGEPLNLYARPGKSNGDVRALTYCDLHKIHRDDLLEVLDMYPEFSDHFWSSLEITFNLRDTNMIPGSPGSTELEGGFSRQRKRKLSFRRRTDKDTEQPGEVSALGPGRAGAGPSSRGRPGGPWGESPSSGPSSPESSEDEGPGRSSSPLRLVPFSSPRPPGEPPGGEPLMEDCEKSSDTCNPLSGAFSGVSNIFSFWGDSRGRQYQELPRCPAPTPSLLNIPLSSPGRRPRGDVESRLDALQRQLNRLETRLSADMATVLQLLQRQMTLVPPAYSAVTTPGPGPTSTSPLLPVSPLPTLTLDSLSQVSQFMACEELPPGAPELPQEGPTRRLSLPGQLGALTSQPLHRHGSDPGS
On to `COc1ccccc1-c1cc(C(F)(F)F)nc(S(=O)(=O)CCCC(=O)N2CCOCC2)n1`, for which the “hERG current change (%, negative = inhibition) at 10uM” value is listed as 2.47%.

Consider `CN(C)S(=O)(=O)c1ccc(NC(=O)COc2ncnc3sccc23)cc1`, for which the “hERG current change (%, negative = inhibition) at 10uM” value is 15.7%.

Consider `Cn1c(N)c(C(=O)COC(=O)COc2ccc(Br)cc2)c(=O)n(C)c1=O`, for which the “hERG current change (%, negative = inhibition) at 10uM” value is -72.6%.

As for `Brc1ccc(CN2CCN(Cc3c[nH]c4ccccc34)CC2)cc1.O=C(O)C(=O)O`, the “hERG current change (%, negative = inhibition) at 10uM” value is reported as -63.8%.

`Cc1cccc(-c2sc(Nc3ccccc3)n[n+]2-c2ccccc2)c1.[Cl-]`: the “hERG current change (%, negative = inhibition) at 10uM” value is given as -72%.

Take `CC(C)(CNC(=O)c1cccc(NS(=O)(=O)c2ccc(Br)cc2)c1)N1CCOCC1`: the “hERG current change (%, negative = inhibition) at 10uM” value is -33.7%.

With `COC(=O)CC1C(=O)NCCN1C(=O)c1c(F)cccc1F` (stereo not shown), the “hERG current change (%, negative = inhibition) at 10uM” value is listed as 14.5%.

Consider `COc1cc(C2CC(=O)N3CN(Cc4ccco4)CSC3=C2C#N)ccc1OCc1ccccc1` (stereo not shown), for which the “hERG current change (%, negative = inhibition) at 10uM” value was 15.1%.

In the case of `CCN(CC(=O)NC(C)C)C(=O)c1ccc(S(=O)(=O)N(C)c2ccccc2OC)cc1`, the “hERG current change (%, negative = inhibition) at 10uM” value is -2.53%.

Consider `Cc1cc(C)n(-c2nc3ccccc3n3c(C)nnc23)n1`, for which the “hERG current change (%, negative = inhibition) at 10uM” value is listed as 6.03%.

Take `O=C(CSc1nnc(-c2ccccc2F)n1C1CC1)NC(=O)c1cccc([N+](=O)[O-])c1`: the “hERG current change (%, negative = inhibition) at 10uM” value is given as -52.8%.

Consider `COC(=O)C1C(O)=C(C=Nc2ccc3ccccc3c2)C(=O)CC1(C)C` (stereo not shown), for which the “hERG current change (%, negative = inhibition) at 10uM” value is -8.23%.

With `Br.O=C(CN1CCCCC1)c1ccc(OC(F)F)cc1`, the “hERG current change (%, negative = inhibition) at 10uM” value is recorded as -69.6%.

Consider `CC(C)Cn1c(N)c(C(=O)COC(=O)c2ccccc2Cl)c(=O)n(C)c1=O`, for which the “hERG current change (%, negative = inhibition) at 10uM” value is given as -41.7%.

`Cc1cnn(Cc2cccnc2)c1N`: the “hERG current change (%, negative = inhibition) at 10uM” value is recorded as 8.46%.

On to `CN(Cc1ccc(Br)cc1)CC(O)COc1cccc(Br)c1` (stereo not shown), for which the “hERG current change (%, negative = inhibition) at 10uM” value was -28.5%.

In the case of `COCCN(CCOC)S(=O)(=O)c1ccc(C(=O)Nc2nc(C)c(C(C)=O)s2)cc1`, the “hERG current change (%, negative = inhibition) at 10uM” value amounted to 13%.

For `OC(CNCCc1ccc(Cl)cc1)COCc1ccco1` (stereo not shown), the “hERG current change (%, negative = inhibition) at 10uM” value is listed as -44.6%.

Turning to `COc1ccccc1NC(=O)C1CCCN(S(=O)(=O)c2ccc(-n3cnnn3)cc2)C1` (stereo not shown), the “hERG current change (%, negative = inhibition) at 10uM” value is reported as -46.8%.

In the case of `Cc1cc(C)c2cc(CN(CCO)C(=O)Nc3ccc(Cl)cc3)c(=O)[nH]c2c1`, the “hERG current change (%, negative = inhibition) at 10uM” value was determined as -1.76%.

Turning to `Cn1c(=O)c2sccc2n2c(CCCC(=O)N3CCN(c4ccccn4)CC3)nnc12`, the “hERG current change (%, negative = inhibition) at 10uM” value is given as -11.1%.

Take `Cc1ccc2c(c1)N(C(=O)CCC(=O)N1CCN(c3cccc(C)c3C)CC1)CCO2`: the “hERG current change (%, negative = inhibition) at 10uM” value amounted to -18.7%.

On to `O=C(Cc1ccccc1[N+](=O)[O-])Nc1ccc2c(c1)OCO2`, for which the “hERG current change (%, negative = inhibition) at 10uM” value was -40.1%.

With `O=C(Nc1ccc(F)cc1F)c1cncc(Br)c1`, the “hERG current change (%, negative = inhibition) at 10uM” value is given as -3.88%.

As to `CCCOc1ccccc1C(=O)N1CCNC(=O)C1CC(=O)OC(C)C` (stereo not shown), the “hERG current change (%, negative = inhibition) at 10uM” value is 0.716%.

In the case of `CC(C)CCNC(=O)c1csc2c1CCCCC2`, the “hERG current change (%, negative = inhibition) at 10uM” value is listed as 2.04%.

For the molecule `O=C(COc1ccc(C(=O)O)cc1)Nc1cccc(C(F)(F)F)c1`, the “hERG current change (%, negative = inhibition) at 10uM” value is given as 22.5%.

Take `CN(C)c1nc(Oc2ccc(=O)n(-c3ccccc3)n2)nc(N2CCOCC2)n1`: the “hERG current change (%, negative = inhibition) at 10uM” value was 9.19%.

In the case of `CCCCOc1ccccc1N1CCN(CCCN2C(=O)C3CCCN3C2=O)CC1.Cl` (stereo not shown), the “hERG current change (%, negative = inhibition) at 10uM” value was -56.7%.

In the case of `CCCCN(C)C(=S)Nc1ccc2nc(N3CCN(CC)CC3)cc(C)c2c1`, the “hERG current change (%, negative = inhibition) at 10uM” value is -78.9%.

On to `Cc1ccc(S(=O)(=O)N2CCCc3ccccc32)cc1C`, for which the “hERG current change (%, negative = inhibition) at 10uM” value is given as 0.165%.

As to `COc1cccc(N2C(=O)CC(N3CCc4ccccc4C3)C2=O)c1` (stereo not shown), the “hERG current change (%, negative = inhibition) at 10uM” value is reported as 13.1%.

On to `Cc1cc(C)nc(NNS(=O)(=O)c2ccc(F)c(Cl)c2)n1`, for which the “hERG current change (%, negative = inhibition) at 10uM” value is on record as 0.38%.

In the case of `COc1ccc(Nc2nccc(OC)c2C#N)cc1`, the “hERG current change (%, negative = inhibition) at 10uM” value is on record as -38.8%.

As for `COc1ccc(/C=C/C(=O)c2ccc(Cl)s2)cc1O`, the “hERG current change (%, negative = inhibition) at 10uM” value is 1.69%.

As for `CCCCC(=O)Nc1ccc2c(c1)nc(CCNC(=O)c1ccco1)n2C`, the “hERG current change (%, negative = inhibition) at 10uM” value is -11.1%.

With `O=C(CCCOc1ccc(Cl)cc1Cl)Nc1ccccn1`, the “hERG current change (%, negative = inhibition) at 10uM” value turned out to be 24.2%.

`COc1cc2nc(CN3CCN(S(=O)(=O)c4ccc(Cl)cc4)CC3)[nH]c(=O)c2cc1OC`: the “hERG current change (%, negative = inhibition) at 10uM” value is recorded as -58.2%.

As for `Cc1ccc(CNC(=O)CSc2nc(C)cs2)cc1`, the “hERG current change (%, negative = inhibition) at 10uM” value is given as 15.4%.

Take `COc1ccc(NC(=O)N2CCCC2C(=O)NCC2CCCCC2)cc1` (stereo not shown): the “hERG current change (%, negative = inhibition) at 10uM” value is listed as 0.904%.

For the molecule `CC1(C)CC2CC(C)(CN2C(=O)C23CCC(C)(C(=O)C2)C3(C)C)C1` (stereo not shown), the “hERG current change (%, negative = inhibition) at 10uM” value is listed as -4.28%.

Turning to `C=CCNC(=O)/C(=C\c1cccc([N+](=O)[O-])c1)NC(=O)c1ccccc1`, the “hERG current change (%, negative = inhibition) at 10uM” value is -53.4%.

Turning to `O=C(COC(=O)CNC(=O)c1ccccc1F)Nc1ncc(Cl)cc1Cl`, the “hERG current change (%, negative = inhibition) at 10uM” value is listed as -3.8%.

Take `COc1ccccc1OCC(O)Cn1nc(C)cc1C` (stereo not shown): the “hERG current change (%, negative = inhibition) at 10uM” value is given as 9.76%.

Turning to `CSc1ncc(CN2CCCC(C(=O)Nc3ccc(-c4ccco4)cc3)C2)cn1` (stereo not shown), the “hERG current change (%, negative = inhibition) at 10uM” value was 11.1%.

For `O=C1CCCC/C1=C/NCc1ccc(F)cc1`, the “hERG current change (%, negative = inhibition) at 10uM” value is 6.07%.

On to `CCOC(=O)C1(CCc2ccccc2)CCN(Cc2cccc3nccnc23)CC1`, for which the “hERG current change (%, negative = inhibition) at 10uM” value was -60.5%.

Consider `O=C(COC(=O)CNC(=O)c1ccc(Cl)cc1Cl)NC1CCCCCCC1`, for which the “hERG current change (%, negative = inhibition) at 10uM” value is listed as 15.8%.

Regarding `CN(C)CCCN(C(=O)c1ccc(Br)s1)c1nc2cc3c(cc2s1)OCO3.Cl`, the “hERG current change (%, negative = inhibition) at 10uM” value is given as -52%.

In the case of `CN(C)c1ccc(NC(=O)CN2CCN(S(=O)(=O)c3cc(Cl)ccc3Cl)CC2)cc1`, the “hERG current change (%, negative = inhibition) at 10uM” value was -1.09%.

Consider `CC(=O)Nc1cccc(C(=O)OC(C)C(=O)NC(=O)NC2CCCCC2)c1` (stereo not shown), for which the “hERG current change (%, negative = inhibition) at 10uM” value worked out at 3.89%.

As to `COc1ccccc1CC1C(=O)C2CCN1CC2` (stereo not shown), the “hERG current change (%, negative = inhibition) at 10uM” value stood at 14.5%.

Turning to `COc1ccc(NN=Nc2ccc([N+](=O)[O-])cc2)cc1`, the “hERG current change (%, negative = inhibition) at 10uM” value is 19.1%.

As for `CCOC(=O)C1(CC)CC(CSc2nc3ccccc3[nH]2)OC1=O.Cl` (stereo not shown), the “hERG current change (%, negative = inhibition) at 10uM” value is -2.61%.

In the case of `Cc1cccc(C(=O)NCC(=O)N2CCN(S(=O)(=O)c3ccccc3)CC2)c1`, the “hERG current change (%, negative = inhibition) at 10uM” value is on record as -10.8%.
